Results from the supplement of paper PMC7335073.
In all, about 4,100 sequences were measured (“relative CpG methylation activity (normalised to average over all NNNCGNNN flanks)”: median about 0.87, highest 2% from about 2.4 on). This is one part of a sample in which the highest values are shown more often than they occur.

What follows are sequences tested against DNMT3A catalytic domain (mouse) (UniProt O88508) (assay: relative CpG methylation activity (normalised to average over all NNNCGNNN flanks) (relative (1 = mean)); higher = more methylation of the central CpG). Conditions: system: in vitro, murine catalytic domain; CpG state: hemimethylated substrate pool; residues: 608-908.
Procedure: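 Deep enzymology: a pool of dsDNA substrates with a central CpG flanked by 10 random nucleotides on each side was methylated by the murine DNMT3A or DNMT3B catalytic domain (0.8 mM SAM, 37 °C, 60 min). Methylation was then read out by hairpin ligation, bisulfite conversion and NGS. Values are the average methylation of each NNNCGNNN context (±3 flanks; the outer flanks are random and averaged over), normalised to the overall mean, so 1 = average activity.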
In the case of ATCCGCCT, the “relative CpG methylation activity” value is reported as 2.5. For TTGCGCCT, the “relative CpG methylation activity” value was 2.1. AGCCGGGA was tested, and the “relative CpG methylation activity” value was 0.357. CTCCGCTC was tested, and the “relative CpG methylation activity” value was 2.19. In the case of GACCGCTC, the “relative CpG methylation activity” value is reported as 1.78. GCACGTCA was tested, and the “relative CpG methylation activity” value was 1.86. With TTACGTTG the “relative CpG methylation activity” value was 1.34. ATCCGGAT was tested, and the “relative CpG methylation activity” value was 1.34. GTCCGTCT was tested, and the “relative CpG methylation activity” value was 2.14. For TTGCGCCC, the “relative CpG methylation activity” value was 2.61. With CTACGCCT the “relative CpG methylation activity” value was 2.79. With TTACGCAT the “relative CpG methylation activity” value was 2.29. In the case of TAACGGCG, the “relative CpG methylation activity” value is reported as 0.782. CCACGCTG was tested, and the “relative CpG methylation activity” value was 1.58. CCACGACG was tested, and the “relative CpG methylation activity” value was 1.18. ATCCGGAA was tested, and the “relative CpG methylation activity” value was 0.939. With TTGCGCCA the “relative CpG methylation activity” value was 1.75. For AGGCGCCT, the “relative CpG methylation activity” value was 1.88. In the case of CTTCGCTC, the “relative CpG methylation activity” value is reported as 2.46. GGCCGCCC was tested, and the “relative CpG methylation activity” value was 1.79. For TTACGCTG, the “relative CpG methylation activity” value was 1.74. For CTACGTAC, the “relative CpG methylation activity” value was 1.9. For GATCGAGC, the “relative CpG methylation activity” value was 0.679. For TCTCGTGT, the “relative CpG methylation activity” value was 0.225. For CTACGTGG, the “relative CpG methylation activity” value was 0.594. With ATCCGCCA the “relative CpG methylation activity” value was 2.4. For CTGCGCCC, the “relative CpG methylation activity” value was 2.19. For CTACGCAG, the “relative CpG methylation activity” value was 1.43. With GTACGCAC the “relative CpG methylation activity” value was 1.87. In the case of GCCCGTTT, the “relative CpG methylation activity” value is reported as 0.909. For GTCCGTTG, the “relative CpG methylation activity” value was 1.25. In the case of GTGCGCCA, the “relative CpG methylation activity” value is reported as 2.05. In the case of GGTCGTCT, the “relative CpG methylation activity” value is reported as 0.726. For GTGCGCTC, the “relative CpG methylation activity” value was 2.03. TTACGCCA was tested, and the “relative CpG methylation activity” value was 2.33. With GTCCGCCC the “relative CpG methylation activity” value was 2.41. ATACGCAT was tested, and the “relative CpG methylation activity” value was 1.79. In the case of GTCCGCGG, the “relative CpG methylation activity” value is reported as 0.584. For CTCCGTCC, the “relative CpG methylation activity” value was 2.65. CTCCGATC was tested, and the “relative CpG methylation activity” value was 2.41. In the case of GTGCGCCG, the “relative CpG methylation activity” value is reported as 1.79. With ATTCGCAA the “relative CpG methylation activity” value was 1.09. For CTGCGCCT, the “relative CpG methylation activity” value was 1.81. With GCACGCTC the “relative CpG methylation activity” value was 1.98. With ACACGCTT the “relative CpG methylation activity” value was 2.37. GTACGCCC was tested, and the “relative CpG methylation activity” value was 2.39. TAACGTAC was tested, and the “relative CpG methylation activity” value was 0.748. In the case of GTGCGTGC, the “relative CpG methylation activity” value is reported as 1.11. In the case of GACCGCTT, the “relative CpG methylation activity” value is reported as 1.77. TTACGCGC was tested, and the “relative CpG methylation activity” value was 2.44. With CGACGTTG the “relative CpG methylation activity” value was 0.323. In the case of TCACGACA, the “relative CpG methylation activity” value is reported as 1.52. ATGCGGTG was tested, and the “relative CpG methylation activity” value was 0.407. CTCCGCCG was tested, and the “relative CpG methylation activity” value was 2.31. In the case of TCCCGCCC, the “relative CpG methylation activity” value is reported as 1.99. For GTCCGAAC, the “relative CpG methylation activity” value was 1.91. For TTCCGCTC, the “relative CpG methylation activity” value was 2.73. GCCCGGAT was tested, and the “relative CpG methylation activity” value was 0.551. In the case of TGACGTCA, the “relative CpG methylation activity” value is reported as 0.989. With TCGCGTAG the “relative CpG methylation activity” value was 0.412. GCCCGCCC was tested, and the “relative CpG methylation activity” value was 2.25. In the case of CTACGCTA, the “relative CpG methylation activity” value is reported as 2.5. ATCCGCGT was tested, and the “relative CpG methylation activity” value was 1.34. GTCCGCTT was tested, and the “relative CpG methylation activity” value was 2.54. ATACGGTC was tested, and the “relative CpG methylation activity” value was 2.39. For TTTCGCCG, the “relative CpG methylation activity” value was 1.83. For GGACGGAC, the “relative CpG methylation activity” value was 0.861. CTTCGCTT was tested, and the “relative CpG methylation activity” value was 1.78. CCACGCCT was tested, and the “relative CpG methylation activity” value was 2.24. With GGACGGGT the “relative CpG methylation activity” value was 0.4. For TTACGCCC, the “relative CpG methylation activity” value was 2.64. With CCTCGCCT the “relative CpG methylation activity” value was 2.37. In the case of TTACGCCT, the “relative CpG methylation activity” value is reported as 2.38. CATCGGGG was tested, and the “relative CpG methylation activity” value was 0.133. In the case of AACCGCCC, the “relative CpG methylation activity” value is reported as 1.78. ACACGAGC was tested, and the “relative CpG methylation activity” value was 1.54. In the case of TGCCGTCT, the “relative CpG methylation activity” value is reported as 1.28. CCACGCAC was tested, and the “relative CpG methylation activity” value was 1.81. In the case of GGCCGTGC, the “relative CpG methylation activity” value is reported as 0.353. In the case of TGACGTCC, the “relative CpG methylation activity” value is reported as 1.32. With ATTCGCTC the “relative CpG methylation activity” value was 1.94. For CCACGTCC, the “relative CpG methylation activity” value was 1.94. CTACGATT was tested, and the “relative CpG methylation activity” value was 1.89. ACCCGGTG was tested, and the “relative CpG methylation activity” value was 0.688. With GTACGTCT the “relative CpG methylation activity” value was 2.06. CATCGGAG was tested, and the “relative CpG methylation activity” value was 0.238. CCTCGCAA was tested, and the “relative CpG methylation activity” value was 1.31. With TTACGTTA the “relative CpG methylation activity” value was 2.55.
